Data reported in PubChem BioAssay.
Calls of active or inactive are those of the source.

Test: growth of efflux-deficient E. coli DRC39 – strain DRC39, OD650, 24 h, E. coli filamentation inducers, primary screen (AID 1178);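 note: growth measured as culture turbidity by optical density at 650 nm; test concentration not given here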
Details: E. coli DRC39 acrAB, higher = more signal, called active from +8 up or from −8 down

z-score, inactive:
O=C1OCCC/C=C\[C@H]2OC34C=CCN(Cc5ccccc5)C(=O)[C@H]3N(CCCCCO)C(=O)[C@@H]4C12 (stereo not given in full) 0.691
CO[C@H]1O[C@H](CO)[C@@H](OC(=O)Nc2ccc(C(F)(F)F)cc2)[C@H](OC(=O)Nc2ccccc2-c2ccccc2)[C@H]1OC(=O)Nc1ccccc1-c1ccccc1 -0.853
COCCOC(=O)N1C(=O)[C@@]2(c3cc(C#CCCO)ccc31)[C@H](C(=O)N1CCN(c3ncccn3)CC1)[C@H]1C(=O)O[C@H](c3ccccc3)[C@H](c3ccccc3)N1[C@@H]2c1ccc(O)cc1 0.947
[N-]=[N+]=NCc1ccccc1[C@H]1OC(c2ccc(OCCCO)cc2)=N[C@@]1(Cc1ccccc1)C(=O)N1CCOCC1 -0.0844
C=CCC(OC(C)=O)[C@@H]1[C@@H](N(Cc2ccc(-c3ccccc3)cc2)C(=O)c2ccc(C)cc2)c2cc(OCCCO)ccc2N1C(=O)c1ccc2ccccc2c1 (stereo not given in full) 0.406
CCCCC(O)C1C=CC2C(=O)N(C)C(=O)C2N1Nc1ccccc1 (stereo not given) -0.867
COCCOC(=O)N1C(=O)[C@@]2(c3cc(C#CCC(C(=O)OC)C(=O)OC)ccc31)[C@H](C(=O)N1CCCCCCC1)[C@H]1C(=O)O[C@H](c3ccccc3)[C@H](c3ccccc3)N1[C@@H]2c1ccccc1OCCO -0.82
COC(=O)[C@@]1(Cc2ccccc2)[C@H]2c3cc(C(=O)N4CCCC4)n(Cc4ccc(C(F)(F)F)nc4)c3C[C@H]2CN1C(=O)c1ccccc1 0.018
CN1C(=O)[C@]2(CCS(=O)(=O)c3ccccc3)N=C(c3ccc(OCCCO)cc3)O[C@@H]2c2ccccc21 0.124
C=CCC(OC(C)=O)[C@@H]1[C@@H](N(Cc2cccc3ccccc23)C(=O)c2cccc3ccccc23)c2cc(OCCCO)ccc2N1C(=O)Cc1ccc2ccccc2c1 (stereo not given in full) 0.632
CCCCNC(=O)c1ccc(C#C[Si](C)(C)C)c(OC(C)=O)c1 1.17
CCOC(=O)C1=CC[C@@H](c2ccccc2Cl)N(S(=O)(=O)c2ccc(C)cc2)[C@H]1c1cccc(OC)c1 -0.484
Cc1ccc(F)cc1S(=O)(=O)N[C@@H]1CCN(Cc2ccc3c(c2)OCO3)C1 -0.572
C#CCN(C/C=C/c1ccccc1)[C@H](CO[Si](C)(C)C(C)(C)C)c1ccccc1 -1.38
N[C@@H](Cc1ccccc1)Cn1cc(C2(O)CCCCC2)nn1 -0.0019
COCCOC(=O)N1C(=O)[C@@]2(c3cc(C#CCC(C(=O)OC)C(=O)OC)ccc31)[C@H](c1ccc(OCCO)cc1)N1[C@H](c3ccccc3)[C@H](c3ccccc3)OC(=O)[C@H]1[C@@H]2C(=O)N1CCCCCCC1 -0.599
COc1ccc(NC(=O)O[C@H]2[C@H](OC(=O)Nc3ccc4c(c3)OCO4)[C@H](OC(=O)Nc3ccc4c(c3)OCO4)[C@@H](OC)O[C@@H]2CO)cc1 0.677
COc1ccc(NN2C(C(O)c3cc(C(F)(F)F)cc(C(F)(F)F)c3)C=CC3C(=O)N(C4CCCCC4)C(=O)C32)cc1 (stereo not given) -0.587
COCCOC(=O)N1C(=O)[C@@]2(c3cc(C#Cc4ccc(OC)cc4)ccc31)[C@H](C(=O)Nc1nc3ccccc3s1)[C@H]1C(=O)O[C@H](c3ccccc3)[C@H](c3ccccc3)N1[C@@H]2c1ccccc1OCCO 0.285
C=C(COC)/C(=C/C[C@H](OC(=O)c1ccncc1)c1ccc(OCCO)cc1)c1cc(C(=O)OC)ccc1OC -0.0988
COc1ccc([Si](C)(C)[C@H]2[C@H](CCO)O[C@@]3(C(=O)N(Cc4ccccc4)c4ccc(N(C=O)c5ccccc5)cc43)[C@@H]2C)cc1 1.28
C=CC[C@]1(C(=O)OC)N=C(c2ccc(OCCCO)cc2)O[C@H]1c1ccccc1N=[N+]=[N-] 0.0005
COc1ccccc1CN1C(=O)c2ccccc2[C@](Cc2ccccc2I)(C(=O)NCCCN(C)C)[C@@H]1c1ccc(CO)cc1 -1.17
CC1CC/C=C\[C@H]2OC34C=CCN(c5ccc(Cl)cc5)C(=O)[C@H]3N(CCCO)C(=O)[C@]4(C)C2C(=O)O1 (stereo not given in full) -0.699
CC[C@H](C)C(=O)O[C@H]1CC[C@]2(C)C3=C(CCC2C1(C)C)[C@]1(C)CC[C@H]([C@H](C)CCCC(C)C)[C@@]1(C)CC3 (stereo not given in full) 2.06
CCOC(=O)C[C@H]1[C@H](OC(=O)c2cc3ccccc3oc2=O)[C@@H](NC(=O)C2CCCCC2)c2cc(OCCCO)ccc2N1C(=O)Cc1ccc(OC)cc1 -0.825
CC(C)C(=C=CC[C@@H](O)c1cccc(OCCO)c1)CCO 0.546
C=C(COC)/C(=C/C[C@H](OC(=O)c1ccncc1)c1cccc(OCCO)c1)c1cnc2ccccc2c1 -0.259
CC(C)CNC(=O)[C@@H]1c2ccccc2C(=O)N(Cc2ccccc2)[C@H]1c1ccc(CO)cc1 0.278
C=C(COC)C(=O)CC[C@@H](OC(C)=O)c1ccc(OCCO)cc1 -0.623
CCCCC(=C=CC[C@H](O)c1ccc(OCCO)cc1)C[C@H](O)c1ccccn1 1.45
CC(C)c1ccc(NN2C(C(O)C(C)C)C=CC3C(=O)N(c4ccccc4)C(=O)C32)cc1 (stereo not given) 0.0582
COCCOC(=O)N1C(=O)[C@@]2(c3cc(C#CC4=CCCCC4)ccc31)[C@H](C(=O)N1CCN(c3ncccn3)CC1)[C@H]1C(=O)O[C@H](c3ccccc3)[C@H](c3ccccc3)N1[C@@H]2c1ccccc1OCCO -0.368
CC(C)C(=C=CC[C@@H](O)c1ccccc1OCCO)C[C@@H](O)c1cc(Cl)cc(Cl)c1O -0.501
COc1ccc(C(O)C2C=CC3C(=O)N(C)C(=O)C3N2Nc2ccc([N+](=O)[O-])cc2[N+](=O)[O-])cc1OCc1ccccc1 (stereo not given) -0.98
